Screening results: PubChem, The Scripps Research Institute Molecular Screening Center
bovine MsrA act = activators of bovine methionine sulfoxide reductase A. purified bovine MsrA, absorbance read-out. activation, % at 10.6 µM. hit rate 0.3% among 360,000. AID 602163; in the data active = activation above about 7.5%
sPLA2-III inh = Inhibits HGIII-sPLA2 liposome hydrolysis, primary screen | Q9NZ20 | QFRET BODIPY PC-A2 liposome hydrolysis, fluorescence | inhibition, % at 12.2 µM | hit rate 0.56% among 370,000 | AID 743126;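 active = inhibition above mean plus 3 SD of compounds lying within the high and low control bounds, cut at about 19% in these data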
Target sequence (Q9NZ20 whole entry, looked up): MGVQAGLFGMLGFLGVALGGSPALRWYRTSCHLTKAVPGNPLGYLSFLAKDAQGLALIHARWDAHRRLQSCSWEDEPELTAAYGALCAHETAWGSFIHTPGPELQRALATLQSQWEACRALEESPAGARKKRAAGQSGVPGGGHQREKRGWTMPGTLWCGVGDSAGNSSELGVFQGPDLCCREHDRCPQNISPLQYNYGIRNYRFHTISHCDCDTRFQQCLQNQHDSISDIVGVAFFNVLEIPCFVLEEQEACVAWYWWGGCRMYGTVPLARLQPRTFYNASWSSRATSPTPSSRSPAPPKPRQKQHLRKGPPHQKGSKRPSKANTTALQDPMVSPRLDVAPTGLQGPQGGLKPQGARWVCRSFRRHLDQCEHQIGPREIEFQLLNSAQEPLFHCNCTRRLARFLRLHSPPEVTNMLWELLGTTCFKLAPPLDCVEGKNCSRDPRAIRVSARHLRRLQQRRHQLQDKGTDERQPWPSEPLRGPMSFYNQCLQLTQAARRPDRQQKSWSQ
MsrA inhibitor = inhibitors of bovine MsrA; purified bovine MsrA, absorbance read-out; inhibition, % at 15.5 µM; hit rate 0.75% among 360,000; AID 651718
PG9 Ab binder = PG9 antibody binding by small molecule; TR-FRET gp120-PG9 antibody binding; inhibition, % at 6.7 µM; hit rate 0.43% among 360,000; AID 624416; in the data active = inhibition above about 8.5%
rCAG RNA binder = r(CAG) repeat RNA binding; TO-PRO-1 dye displacement fluorescence; inhibition, % at 3 µM; hit rate 1.3% among 370,000;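 active = inhibition above the plate cutoff, the mean of all test compounds on that plate plus 3 SD, cut at about 35% in these data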;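 note: higher means more dye released from RNA so lower well fluorescence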
MsrA inh confirm = bovine MsrA inhibition, confirmed; shares compounds with MsrA inhibitor; purified bovine MsrA, absorbance read-out; inhibition, % at 15.5 µM; hit rate 41% among 2,300;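 note: coupled to thioredoxin reductase with NADPH and selenocystamine and DMSO as substrate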
Of the large screens only hits and unclear results are named; the others gave an inactive call (follow-up assays come after a bar, where shown); ! = a repeat was not active. An excerpt weighted towards active compounds, which were near 3.2% of everything screened. Cut-off read from the data, not from the text of the source, unless noted: active = inhibition above about 4.5%; inactive = the rest.

C[C@H](O)[C@@H]1CN2CCc3c([nH]c4c(-c5ccc6c(c5)OCO6)cccc34)[C@@H]2C[C@@H]1N(C)C(=O)c1ccccc1F	none (no result: bovine MsrA act, MsrA inhibitor, PG9 Ab binder)
CN(C)N=Nc1nc2c(c(=O)n(C)c(=O)n2C)n1C	MsrA inhibitor 5.8 | MsrA inh confirm inactive
O=c1oc2ccccc2cc1-c1cn2cccnc2n1	MsrA inhibitor 5.8 | MsrA inh confirm 5.0
Cc1ccc(/C=C2\C(=N)N3N=C(CC(=O)N4CCOCC4)SC3=NC2=O)o1	MsrA inhibitor 5.2 | MsrA inh confirm inactive
COC(=O)[C@]12C[C@H](CC(=O)NCC3CCCCC3)C(=O)N(Cc3ccc(Cl)cc3Cl)C1=C[C@H](C(C)(C)C)O[C@@H]2C	none (no result: bovine MsrA act, MsrA inhibitor, PG9 Ab binder)
CC(=O)Nc1cc(OC(C)=O)c2nonc2c1OC(C)=O	MsrA inhibitor 28 | MsrA inh confirm inactive
COC(=O)c1nc(-c2ccc(C)cc2)oc1N(C)C	MsrA inhibitor 4.8 | MsrA inh confirm inactive
CC(=O)NNC(=S)NC(=O)c1ccc(C)cc1	none
CCOc1ccc(Oc2c(Cl)cnn(Cc3cccc4ccccc34)c2=O)cc1	none (no result: bovine MsrA act, MsrA inhibitor, PG9 Ab binder)
CCOC(=O)C1CCCN(C(=O)c2cnn3c(C(F)(F)F)cc(-c4ccccc4)nc23)C1 (centres undefined)	MsrA inhibitor 5.3 | MsrA inh confirm inactive
C#CCN1C(C(=O)OC)CN(CCCCCC)CCS1(=O)=O (centres undefined)	none (no result: bovine MsrA act, MsrA inhibitor, PG9 Ab binder)
C/C(=N\Nc1ccc(C(F)(F)F)cc1[N+](=O)[O-])C1CC1	MsrA inhibitor 9.2 | MsrA inh confirm 8.8
COc1ccc(CCC(=O)NNC(=O)Nc2cccc(Cl)c2)cc1	none
O=C(OCc1ccccc1)[C@H](Cc1ccccc1)NC(=O)[C@@H]1CC=C[C@@H]2CCN(Cc3ccc(Cl)cc3)C(=O)[C@@H]21	none (no result: bovine MsrA act, MsrA inhibitor, PG9 Ab binder, rCAG RNA binder)
CCN(C(=O)CSc1nc2nc(C)cc(C)n2n1)c1ccccc1	MsrA inhibitor 4.8 | MsrA inh confirm inactive
Oc1ccc2ccccc2c1N=Nc1ccc(F)cc1	none
COc1ccc(NC(=O)/C(=C\c2ccc(OC)c(OC)c2)NC(=O)c2ccco2)cc1	MsrA inhibitor 5.0 | MsrA inh confirm 4.8
COc1ccc(NC(=O)/C(=C/c2ccc3c(c2)OCO3)NC(C)=O)cc1	MsrA inhibitor 5.0 | MsrA inh confirm inactive
c1ccc(Nc2nc3ccccc3n3nnnc23)cc1	MsrA inhibitor 8.1 | MsrA inh confirm 4.9
CCc1nnc(NS(=O)(=O)c2ccc(NC(=O)/C=C/C(=O)O)cc2)s1	none
COCCn1c(SCC(N)=O)nc2c(c1=O)SC(C)C2 (centres undefined)	MsrA inhibitor 4.7 | MsrA inh confirm inactive
COc1ccc2c(c1)c(C(=O)N/N=C/c1ccc(O)c(O)c1)c(C)n2C	MsrA inhibitor 5.5 | MsrA inh confirm inactive
O=C(N/C(=C/c1ccc(Br)cc1)c1nc2ccccc2[nH]1)c1ccco1	MsrA inhibitor 5.9 | MsrA inh confirm inactive
O=C(NCCN1CCCCC1)c1ccc(=O)oc1	MsrA inhibitor 5.1 | MsrA inh confirm inactive
COc1ccc(CC(=O)NNC(=O)c2ccccn2)cc1	none
O=C(N/N=C/c1ccsc1)c1cc(-c2ccncc2)nc2ccccc12	none
CC(O)CNc1cc(N)c([N+](=O)[O-])cc1[N+](=O)[O-] (centres undefined)	MsrA inhibitor 5.2 | MsrA inh confirm 6.2
O=C(NCCCN1CCCC1=O)c1cccc(S(=O)(=O)N2CCN(c3ccccc3)CC2)c1	none
COC[C@@H](O)[C@H]1OCc2cccc(OC)c2[C@@H]1/C=C/c1ccccc1	none (no result: bovine MsrA act, MsrA inhibitor, PG9 Ab binder)
COC(=O)COc1ccc(/C=C2/NC(=O)N(CC(=O)OC)C2=O)cc1	MsrA inhibitor 5.5 | MsrA inh confirm 5.4
O=C(CCn1nnc2ccccc21)N1CCN(Cc2ccc3c(c2)OCO3)CC1	none (no result: bovine MsrA act, MsrA inhibitor, PG9 Ab binder)
O=C(/C=C/c1ccc(O)c(O)c1)OC1C(O)CC(OC(=O)/C=C/c2ccc(O)c(O)c2)(C(=O)O)CC1O (centres undefined)	MsrA inhibitor 5.7 | MsrA inh confirm inactive
CC1CCc2c(nc3sc4c(c3c2N)CCCC4)C1 (centres undefined)	none
CN(C)/C=N/c1nc2nccc(-c3ccc(F)cc3)n2n1	none
COc1ccc(C(=O)/C=C/c2ccsc2)cc1CSCC(=O)O	MsrA inhibitor 4.7 | MsrA inh confirm inactive
O=C(O)c1cccc(CSc2nnc(-c3ccc(Cl)cc3)o2)c1	none
COC(=O)c1[nH]c2cc(OC)c(OC)cc2c1NC(=O)Oc1ccccc1	MsrA inhibitor 5.0 | MsrA inh confirm inactive
CCOC(=O)c1c(NC(=O)COc2ccccc2)sc2c1CC(C)(C)NC2(C)C	none
COc1cc(/C=N/NC(=O)c2ccc(NS(=O)(=O)c3cccs3)cc2)cc(OC)c1O	MsrA inhibitor 6.5 | MsrA inh confirm 6.4
C[C@@H]1CN(c2ccc(N3CCN(C(=O)OC(C)(C)C)C[C@H]3C)cc2C#N)CCN1Cc1ccccc1	none (no result: bovine MsrA act)
CC1=C(C(=O)c2ccccc2)C(c2ccc(O)cc2)NC(=S)N1 (centres undefined)	MsrA inhibitor 5.4 | MsrA inh confirm inactive
O=C(NCCN1CCCC1)c1ccc(Cl)cc1	none
COc1ccc(/C=C/C(=O)Oc2ccc(/C=N/NC(=O)COc3c(C)cccc3C)cc2)cc1	none
O=C(c1cccc(F)c1F)N1CCCC(c2nc(-c3cccs3)no2)C1 (centres undefined)	none (no result: bovine MsrA act, MsrA inhibitor, PG9 Ab binder)
O=C(O)c1ccc(Cl)c(NC(=S)NC(=O)c2cccc(COc3ccccc3)c2)c1	none
O=C(NCC1CCCO1)C(=O)N/N=C/c1ccc(O)c(Cl)c1 (centres undefined)	MsrA inhibitor 5.3 | MsrA inh confirm inactive
COc1ccc(NC(=O)/C(=C/c2cccs2)NC(=O)c2ccco2)cc1	none
O=[N+]([O-])c1ccc(O)c(C=Nc2cccc3ncccc23)c1	MsrA inhibitor 5.2 | MsrA inh confirm inactive
CCN(CC)c1ccc(C=Nc2cccnc2Cl)c(O)c1	MsrA inhibitor 5.5 | MsrA inh confirm 6.6
Cc1ccc(-c2cc(C(=O)NN=Cc3cccc4ccccc34)[nH]n2)cc1C	none (no result: bovine MsrA act, MsrA inhibitor, PG9 Ab binder)
Cc1nnc(C)n1N=Cc1ccc(Cl)c([N+](=O)[O-])c1	none (no result: bovine MsrA act, MsrA inhibitor, PG9 Ab binder)
Cc1cc(C(=O)N/N=C/c2c(C)[nH]c3ccccc23)n[nH]1	none
CC(=O)c1ccc(NC(=O)/C(=C\c2cccs2)NC(=O)c2ccco2)cc1	MsrA inhibitor 5.0 | MsrA inh confirm 4.7
Cc1nc2c(N)nn(C)c2nc1C	none
COC(=O)[C@]12C[C@H](CC(=O)N3CCOCC3)C(=O)N(Cc3cccc4ccccc34)C1=C[C@H](COCc1ccccc1)O[C@@H]2C	none (no result: bovine MsrA act, MsrA inhibitor, PG9 Ab binder)
CC1(C)OC(=O)C(=NNc2ccccc2C(=O)O)C(=O)O1	MsrA inhibitor 4.9 | MsrA inh confirm inactive
O=C(NNC1=NC2(CCCC2)Cc2ccccc21)c1ccncc1	MsrA inhibitor 4.7 | MsrA inh confirm inactive
CN(Cc1ccccc1Cl)C(=O)CN1C(=O)C2(OCCCO2)c2ccccc21	none (no result: bovine MsrA act, MsrA inhibitor, PG9 Ab binder)
